Data published in PubChem BioAssay (NCI).
This is part of a sample that, as a whole, favours compounds with a hit. Of some 79,000 tested, about 15% had one in any assay. A number with no mark means an inactive call. Calls of active or inactive are those of the source. Rule as the data show it: active = growth inhibition above about 70%; inactive = the rest.

Tests used:
[1] = NCI Yeast Anticancer Drug Screen. Data for the rad52 strain (AID 147);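 also: 0% = growth of vehicle-treated control cultures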; settings: S. cerevisiae rad52 mutant growth inhibition, hits give high values
Summary of the method: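 DNA repair-defective yeast; compound exposure; growth scored against vehicle controls.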

[2] = NCI Yeast Anticancer Drug Screen. Data for the rad50EPP+ strain (AID 151);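 also: 0% = growth of vehicle-treated control cultures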; settings: S. cerevisiae rad50 mutant strain, hits give high values
Summary of the method: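 rad50EPP+ yeast treated with test compounds. Readout: growth vs vehicle control.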

[3] = NCI Yeast Anticancer Drug Screen. Data for the mgt1 strain (AID 153); settings: S. cerevisiae mgt1 mutant growth inhibition, hits give high values
Summary of the method: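 Growth inhibition relative to vehicle controls was scored for the mgt1 yeast strain after compound exposure.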

[4] = NCI Yeast Anticancer Drug Screen. Data for the rad50 strain (AID 155);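 also: 0% = growth of vehicle-only cultures of the same strain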; settings: S. cerevisiae rad50 strain growth inhibition, hits give high values
Summary of the method: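 Genetically altered yeast (DNA repair pathway); compound treatment; growth inhibition vs vehicle ctrl.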

[5] = NCI Yeast Anticancer Drug Screen. Data for the mec2-1 strain (AID 157); settings: S. cerevisiae mec2-1 strain, hits give high values
Summary of the method: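 Growth inhibition is read against vehicle-treated controls after compound exposure of the mec2-1 yeast strain, which is defective in DNA damage repair or cell cycle control.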

[6] = NCI Yeast Anticancer Drug Screen. Data for the rad14 strain (AID 159);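 also: 0% = growth of vehicle-treated control cultures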; settings: S. cerevisiae rad14 strain growth inhibition, hits give high values
Summary of the method: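 Test compounds were applied to a repair-deficient yeast strain. Its growth was then compared with that of cultures given vehicle alone, and inhibition was expressed relative to those controls.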

[7] = NCI Yeast Anticancer Drug Screen. Data for the sgs1 mgt1 strain (AID 161);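 also: 0% = growth of cultures given vehicle only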; settings: S. cerevisiae sgs1 mgt1 strain, hits give high values
Summary of the method: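 Yeast cells carrying a defined DNA-repair defect were exposed to test compounds. Growth inhibition was measured relative to vehicle-treated controls.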

[8] = NCI Yeast Anticancer Drug Screen. Data for the cln2 rad14 strain (AID 165);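 also: 0% = growth equal to vehicle treated cultures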; settings: S. cerevisiae cln2 rad14 strain, hits give high values
Summary of the method: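 Growth inhibition, relative to vehicle-treated controls, is the read-out. The test organism is a yeast strain with defined genetic alterations, cln2 rad14.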

[9] = NCI Yeast Anticancer Drug Screen. Data for the bub3 strain (AID 167); settings: S. cerevisiae bub3 mutant strain, hits give high values
Summary of the method: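 Yeast carrying a defined mutation is treated with each compound, and growth is compared with that of vehicle-exposed cells to give inhibition.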

[10] = NCI Yeast Anticancer Drug Screen. Data for the wt2 strain (AID 169);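 also: 0% = growth of vehicle-treated yeast cultures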; settings: S. cerevisiae wt2 strain growth inhibition, hits give high values
Summary of the method: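 Compound exposure of yeast; growth compared with vehicle controls; inhibition reported.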

[11] = NCI Yeast Anticancer Drug Screen. Data for the mlh1 strain (AID 171);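 also: 0% = growth of vehicle-treated control cultures of the same strain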; settings: S. cerevisiae mlh1 strain growth inhibition, hits give high values
Summary of the method: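 Compounds are applied to a genetically altered yeast strain, and its growth is compared with that of vehicle-treated cultures to give percent inhibition.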

[12] = NCI Yeast Anticancer Drug Screen. Data for the sgs1 strain (AID 173);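 also: 0% = growth of vehicle-only control cultures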; settings: S. cerevisiae sgs1 mutant, hits give high values
Summary of the method: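 Compounds applied to genetically altered yeast; growth compared with vehicle-treated cultures to give % inhibition.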

[13] = NCI Yeast Anticancer Drug Screen. Data for the mlh1 rad18 strain (AID 175); settings: S. cerevisiae mlh1 rad18 strain growth inhibition, hits give high values
Summary of the method: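 Cells of a genetically altered yeast strain, deficient in DNA damage repair, were treated with compound. Their growth was then compared with that of vehicle-treated cultures to give inhibition.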

[14] = NCI Yeast Anticancer Drug Screen. Data for the rad18 strain (AID 177); settings: S. cerevisiae rad18 mutant growth inhibition, hits give high values
Summary of the method: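 Compounds are applied to a repair-deficient yeast strain, and growth is compared with that of vehicle-treated cultures to give percent inhibition.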

[15] = at 5.0 µM (retest, dose inferred, filed as 0.5)
[16] = at 50.0 µM (retest, dose inferred, filed as 5.0)

Question: For `CC(C)=NOC(=O)Nc1ccc(Cl)cc1`, which growth inhibition ([1]; at 1.2 µM) is on record?
Answer: Its growth inhibition is 1%.

Question: And the growth inhibition ([1]; at 3.7 µM)?
Answer: Its growth inhibition is -7%.

Question: And the growth inhibition ([1]; at 11.0 µM)?
Answer: The growth inhibition was -8%.

Question: What about the growth inhibition ([1]; at 33.0 µM) of the same compound?
Answer: Its growth inhibition is 15%.

Question: And the growth inhibition ([1]; at 100.0 µM)?
Answer: The growth inhibition was 66%.

Question: And the growth inhibition ([2]; at 1.2 µM)?
Answer: Its growth inhibition is -32%.

Question: What about the growth inhibition ([2]; at 3.7 µM) of the same compound?
Answer: The growth inhibition was 18%.

Question: What about the growth inhibition ([2]; at 11.0 µM) of the same compound?
Answer: The growth inhibition was 23%.

Question: And the growth inhibition ([2]; at 33.0 µM)?
Answer: The growth inhibition was 79% (active).

Question: And the growth inhibition ([2]; at 100.0 µM)?
Answer: The growth inhibition was 95% (active).

Question: What about the growth inhibition ([3]; at 1.2 µM) of the same compound?
Answer: The growth inhibition was -41%.

Question: And the growth inhibition ([3]; at 3.7 µM)?
Answer: The growth inhibition was -60%.

Question: And the growth inhibition ([3]; at 11.0 µM)?
Answer: The growth inhibition was -56%.

Question: And the growth inhibition ([3]; at 33.0 µM)?
Answer: Its growth inhibition is -11%.

Question: What about the growth inhibition ([3]; at 100.0 µM) of the same compound?
Answer: Its growth inhibition is 74% (active).

Question: What about the growth inhibition ([4]; at 1.2 µM) of the same compound?
Answer: The growth inhibition was 2%.

Question: And the growth inhibition ([4]; at 3.7 µM)?
Answer: The growth inhibition was 11%.

Question: What about the growth inhibition [4, 15] of the same compound?
Answer: The growth inhibition was 87% (active).

Question: And the growth inhibition ([4]; at 11.0 µM)?
Answer: Its growth inhibition is -3%.

Question: What about the growth inhibition ([4]; at 33.0 µM) of the same compound?
Answer: The growth inhibition was 28%.

Question: And the growth inhibition [4, 16]?
Answer: Its growth inhibition is 98% (active).

Question: What about the growth inhibition ([4]; at 50.0 µM) of the same compound?
Answer: Its growth inhibition is 58.2%.

Question: And the growth inhibition ([4]; at 100.0 µM)?
Answer: The growth inhibition was 67%.

Question: What about the growth inhibition ([5]; at 1.2 µM) of the same compound?
Answer: Its growth inhibition is -40%.

Question: What about the growth inhibition ([5]; at 3.7 µM) of the same compound?
Answer: Its growth inhibition is -26%.

Question: And the growth inhibition [5, 15]?
Answer: The growth inhibition was 76% (active).

Question: What about the growth inhibition ([5]; at 11.0 µM) of the same compound?
Answer: The growth inhibition was -24%.

Question: What about the growth inhibition ([5]; at 33.0 µM) of the same compound?
Answer: Its growth inhibition is -7%.

Question: And the growth inhibition [5, 16]?
Answer: Its growth inhibition is 99% (active).

Question: And the growth inhibition ([5]; at 50.0 µM)?
Answer: The growth inhibition was 29.9%.

Question: And the growth inhibition ([5]; at 100.0 µM)?
Answer: Its growth inhibition is 47%.

Question: What about the growth inhibition ([6]; at 1.2 µM) of the same compound?
Answer: The growth inhibition was -48%.

Question: And the growth inhibition ([6]; at 3.7 µM)?
Answer: The growth inhibition was -50%.

Question: And the growth inhibition ([6]; at 11.0 µM)?
Answer: Its growth inhibition is -30%.

Question: What about the growth inhibition ([6]; at 33.0 µM) of the same compound?
Answer: Its growth inhibition is -25%.

Question: And the growth inhibition ([6]; at 100.0 µM)?
Answer: Its growth inhibition is 45%.

Question: And the growth inhibition [7, 15]?
Answer: The growth inhibition was 0%.

Question: What about the growth inhibition [7, 16] of the same compound?
Answer: The growth inhibition was 92% (active).

Question: And the growth inhibition ([7]; at 50.0 µM)?
Answer: The growth inhibition was 72.8% (active).

Question: What about the growth inhibition [8, 15] of the same compound?
Answer: The growth inhibition was 77% (active).

Question: What about the growth inhibition [8, 16] of the same compound?
Answer: Its growth inhibition is 90% (active).

Question: What about the growth inhibition ([8]; at 50.0 µM) of the same compound?
Answer: Its growth inhibition is 37.2%.

Question: And the growth inhibition ([9]; at 1.2 µM)?
Answer: Its growth inhibition is -12%.

Question: What about the growth inhibition ([9]; at 3.7 µM) of the same compound?
Answer: The growth inhibition was -1%.

Question: What about the growth inhibition [9, 15] of the same compound?
Answer: Its growth inhibition is 28%.

Question: And the growth inhibition ([9]; at 11.0 µM)?
Answer: The growth inhibition was 0%.

Question: And the growth inhibition ([9]; at 33.0 µM)?
Answer: Its growth inhibition is 8%.

Question: What about the growth inhibition [9, 16] of the same compound?
Answer: Its growth inhibition is 81% (active).

Question: What about the growth inhibition ([9]; at 50.0 µM) of the same compound?
Answer: The growth inhibition was 47%.

Question: And the growth inhibition ([9]; at 100.0 µM)?
Answer: The growth inhibition was 64%.

Question: What about the growth inhibition ([10]; at 1.2 µM) of the same compound?
Answer: The growth inhibition was -34%.

Question: And the growth inhibition ([10]; at 3.7 µM)?
Answer: Its growth inhibition is -25%.

Question: What about the growth inhibition ([10]; at 11.0 µM) of the same compound?
Answer: The growth inhibition was -21%.

Question: What about the growth inhibition ([10]; at 33.0 µM) of the same compound?
Answer: Its growth inhibition is 5%.

Question: What about the growth inhibition ([10]; at 100.0 µM) of the same compound?
Answer: Its growth inhibition is 79% (active).

Question: What about the growth inhibition ([11]; at 1.2 µM) of the same compound?
Answer: Its growth inhibition is -25%.

Question: What about the growth inhibition ([11]; at 3.7 µM) of the same compound?
Answer: Its growth inhibition is -17%.

Question: And the growth inhibition ([11]; at 11.0 µM)?
Answer: The growth inhibition was -22%.

Question: What about the growth inhibition ([11]; at 33.0 µM) of the same compound?
Answer: Its growth inhibition is 21%.

Question: What about the growth inhibition ([11]; at 100.0 µM) of the same compound?
Answer: Its growth inhibition is 83% (active).

Question: And the growth inhibition ([12]; at 1.2 µM)?
Answer: Its growth inhibition is -16%.

Question: What about the growth inhibition ([12]; at 3.7 µM) of the same compound?
Answer: The growth inhibition was -12%.

Question: What about the growth inhibition ([12]; at 11.0 µM) of the same compound?
Answer: The growth inhibition was -14%.

Question: What about the growth inhibition ([12]; at 33.0 µM) of the same compound?
Answer: The growth inhibition was 33%.

Question: What about the growth inhibition ([12]; at 100.0 µM) of the same compound?
Answer: Its growth inhibition is 84% (active).

Question: And the growth inhibition [13, 15]?
Answer: Its growth inhibition is 61%.

Question: What about the growth inhibition [13, 16] of the same compound?
Answer: The growth inhibition was 99% (active).

Question: And the growth inhibition ([13]; at 50.0 µM)?
Answer: Its growth inhibition is 46.7%.

Question: What about the growth inhibition ([14]; at 1.2 µM) of the same compound?
Answer: The growth inhibition was -32%.

Question: And the growth inhibition ([14]; at 3.7 µM)?
Answer: Its growth inhibition is -38%.

Question: What about the growth inhibition ([14]; at 11.0 µM) of the same compound?
Answer: Its growth inhibition is -39%.

Question: What about the growth inhibition ([14]; at 33.0 µM) of the same compound?
Answer: Its growth inhibition is 10%.

Question: And the growth inhibition ([14]; at 100.0 µM)?
Answer: The growth inhibition was 72% (active).
